Screens from PubChem.
The list is not random: actives were taken first. Their share in the collection is about 11%.
PNC assembly inh = High Content Assay for Compounds that inhibit the Assembly of the Perinucleolar Compartment; PC3M PTB-GFP, PNC prevalence imaging, 16 h; stronger effect = lower value; AID 2417, 2010; activity change (PNC), negative = inhibition, % at 10 µM; 140,000 compounds, 3.1% hits;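 active = readout at or below -70, meaning at least 70% loss of cells showing the perinucleolar compartment, a nuclear body marking cancer cells; inconclusive = readout between -30 and a set limit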;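 also: plate controls were DMSO wells for no effect and camptothecin positive control wells for full effect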
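Read-out is percentage of cells bearing a perinucleolar compartment, from automated 20x imaging of fixed, Hoechst-stained PC3M PTB-GFP cells. Cells were seeded 4 h, then exposed 16 h to compound (23 nl of library stock) in duplicate plates.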
IMPase inh = qHTS Assay for Identifying the Cell-Membrane Permeable IMPase Inhibitors; Inositol monophosphatase 1 (Rattus norvegicus), P97697; CHO-M1 cells, IP1 accumulation, HTRF TR-FRET ratio; inhibition (IP1 accumulation), % at 46.1 µM; 120,000 tested, under 10 active; AID 901, 2007; active = well fitted curve in the direction sought with a large enough effect in the signal ratio, not every such curve was filed as active; inconclusive = small, poorly fitted or top-dose-only effect, or a change in a side signal; inactive = no such curve, though single readings can be large or run the other way; the % refers to the signal ratio;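 also: cells stimulated with carbachol in lithium chloride buffer; plate controls were DMSO basal wells for no effect and reference inhibitor wells for full effect; higher means more IMPase inhibition seen as more IP1 and lower FRET ratio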
Target sequence (P97697 whole entry, looked up): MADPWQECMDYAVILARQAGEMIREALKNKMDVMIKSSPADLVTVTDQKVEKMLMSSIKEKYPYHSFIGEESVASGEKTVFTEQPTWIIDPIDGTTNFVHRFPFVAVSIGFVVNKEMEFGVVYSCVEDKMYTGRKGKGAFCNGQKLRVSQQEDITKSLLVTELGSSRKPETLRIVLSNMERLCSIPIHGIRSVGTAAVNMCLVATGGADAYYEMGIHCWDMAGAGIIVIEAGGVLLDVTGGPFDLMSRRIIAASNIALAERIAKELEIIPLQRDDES
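Carbachol-driven Gq signalling in CHO-M1 cells (2000/well) generates IP1. Compounds that block IMPase raise IP1 and so reduce the FRET signal from Eu-anti-IP1 and d2-IP1 after a 10 min room-temperature lysis.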
IMPase Li inh = qHTS Assay for Identifying the Cell-Membrane Permeable IMPase Inhibitors: Potentiation with Lithium; CHO-M1 cells, IP1 TR-FRET (IP-One), carbachol + lithium; Potency, µM (highest dose often 59.4 µM), for the others: at the highest dose activity, negative = IMPase inhibition, most hits filed as inhibitors; 210,000 compounds, 0.35% hits; AID 1457, 2008; active = well fitted inhibition curve with a large enough effect; inconclusive = small, poorly fitted or top-dose-only effect; inactive = no such curve, though single readings can be large or run the other way;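 also: IP1 builds up when IMPase is blocked and the TR-FRET signal falls; potency is read from the fitted curve at half-maximal effect; plate controls were basal vehicle for no effect and high inhibitor control for full effect; nearly all actives have a fitted effect of over 50% in size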
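Steps: plate 2000 CHO-M1 cells per well and culture 16–30 h; add compound and lithium; incubate 30 min, 37C; add d2-IP1 tracer and Eu cryptate anti-IP1 antibody in lysis buffer; read after 10 min at room temperature.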
HPGD inh = qHTS Assay for Inhibitors of HPGD (15-Hydroxyprostaglandin Dehydrogenase); Potency, µM, for the others: top-dose activity change, negative = inhibition, hits mostly inhibitors; 150,000 compounds, 4.3% hits; 15-hydroxyprostaglandin dehydrogenase [NAD(+)] (Homo sapiens), P15428; AID 894, 2007; purified HPGD, NADH fluorescence kinetic, PGE2 substrate; also: potency is read from the fitted curve at half-maximal effect
Target sequence (P15428 whole entry, looked up): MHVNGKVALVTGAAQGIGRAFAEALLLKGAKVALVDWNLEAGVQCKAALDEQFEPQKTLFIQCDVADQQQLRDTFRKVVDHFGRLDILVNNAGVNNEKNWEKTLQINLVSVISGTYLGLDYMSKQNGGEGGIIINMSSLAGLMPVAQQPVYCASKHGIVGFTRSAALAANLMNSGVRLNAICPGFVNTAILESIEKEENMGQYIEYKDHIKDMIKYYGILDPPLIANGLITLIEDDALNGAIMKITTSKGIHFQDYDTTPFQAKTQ
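20 nM HPGD preincubated 15 min at room temperature with compound in 50 mM Tris-HCl pH 8, 0.01% Tween 20. Started with 1 mM NAD+ and 30 uM prostaglandin E2; NADH fluorescence (360/450 nm) read 5 times over 30-s intervals, last minus first.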
ALDH1A1 inh = qHTS Assay for Inhibitors of Aldehyde Dehydrogenase 1 (ALDH1A1) | Aldehyde dehydrogenase 1A1 (Homo sapiens), P00352 | Purified ALDH1A1, NADH fluorescence, propionaldehyde substrate | Potency, µM (highest dose often 75.3 µM), for the others: at the highest dose activity, negative = inhibition, usual class: inhibitors | 220,000 compounds, 7.3% hits | AID 1030, 2008;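 also: potency is read from the fitted curve at half-maximal effect; plate controls were no enzyme wells and a reference inhibitor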
Starred values were filed as active, the others as inactive; ? = inconclusive; · = no result given; [ ] = another dose, or the depositor's remark. Unless noted, calls follow the shape of the dose curve; as a rule, active = well fitted inhibition curve with a large enough effect (not every such curve was filed as active); inconclusive = small, poorly fitted or top-dose-only effect, or another doubt; inactive = no such curve, though single readings can be large or run the other way. Unless noted, % is scaled to controls: 0 for no effect and ±100 for the full control effect.

SMILES	PNC assembly inh	IMPase inh	IMPase Li inh	HPGD inh	ALDH1A1 inh
COc1ccccc1CCNC(=O)c1cc(-c2ccncc2)nc2ccc(Br)cc12	·	·	-7%	·	-1%
O=C(NCc1ccco1)c1ccc(C(=O)NCc2ccco2)s1	?	?	22%[38.3 µM]	-12%	2%
Nc1cccc(N)c1	·	·	-8%	-5%	-5%
Oc1ccc(Nc2nc(-c3ccc(Cl)cc3)cs2)cc1	·	·	2%	-20%	6%
Cc1ccc(-c2ccc(NC(=O)C3C4C=CC(C4)C3C(=O)O)cc2)o1 (configuration not stated)	10	4	7%[38.3 µM]	20µM*	?
COc1ccccc1-n1c(SCC(=O)N2CCc3ccccc32)nc2c(c1=O)SCC2	37	2	31%[38.3 µM]	-21%	11µM*
COc1ccc(Cc2nn3c(-c4cc(OC)c(OC)c(OC)c4)nnc3s2)cc1	14	-5	30%[38.3 µM]	22µM*	11µM*
Cc1ccc(NC(=O)CSC2=C(C#N)C(c3ccc4c(c3)OCO4)CC(=O)N2)cc1C (configuration not stated)	-100*	-4	8%	-10%	1%
c1ccc(COc2ccc(Nc3ncnc4nc[nH]c34)cc2)cc1	-10	7	17%[38.3 µM]	16µM*	-14%
CC(=O)[C@H]1[C@@H]2C(=O)N(c3cccc(Cl)c3)C(=O)[C@@H]2[C@H]2c3ccccc3C=CN21	77	-8	2%[38.3 µM]	35µM*	7.9µM*
CN(C)S(=O)(=O)c1cc(NC(=O)CN2CCc3ccccc32)ccc1Cl	·	·	-16%	·	1.6µM*
COC(=O)CCN(C(=O)c1cccc([N+](=O)[O-])c1)c1ccccn1	·	·	11%	·	0%
Cc1ccc(/C=N/N(Cc2ccccc2)c2ccccc2)o1	·	·	16%	·	20µM*
COc1cccc(C2C(C)CCC3C(=O)N(C)C(C(C)C)C(=O)N32)c1 (configuration not stated)	·	·	·	·	-2%[13.5 µM]
Cc1cccc(NC(=O)CN2CCN(CC(=O)Nc3cccc(C)c3)CC2)c1	?	-1	0%[38.3 µM]	-2%	20µM*
C/C(=N/NC(=O)CNC(=O)Cc1ccc(Cl)cc1)c1ccco1	·	·	·	·	16%
O=C(Nc1ccc(Nc2ccccc2)cc1)C(Cl)Cl	-91*	·	10%	22µM*	13µM*
Clc1cccc(OCc2nc(-c3ccncc3)no2)c1	·	·	0%	·	2%
COc1ccc(-c2cc(=O)c3c(O)cc(O[C@@H]4OC(COC5OC(C)C(O)C(O)[C@@H]5O)C(O)C(O)C4O)cc3o2)cc1 (some centres not stated)	·	·	-4%	22µM*	-5%
CCOC(=O)c1c(-c2ccccc2)csc1NC(=O)CCN1CCOCC1	29	·	-3%	-18%	28µM*
COc1ccc(C)cc1C(=O)CCC(=O)Nc1ccccc1N1CCOCC1	4	11	16%[38.3 µM]	-12%	28µM*
CSc1nc2nc3c(cc2c(=O)n1-c1cccc(C)c1)COC(C)(C)C3	·	·	·	·	3.5µM*
O=C(OCC(=O)N1CCc2ccccc21)c1ccccc1	-6	0	-13%[38.3 µM]	-10%	2%
COc1ccc(OC)c(-n2c(=O)c3ccccc3c3ccccc3c2=O)c1	97	-1	28%	-6%	-8%
CCOC(=O)c1sc(C)c2c1NC(c1ccc(Cl)cc1)NC2=O (configuration not stated)	?	0	?	?	3%
SMILES	PNC assembly inh	IMPase inh	IMPase Li inh	HPGD inh	ALDH1A1 inh
O=C(O)c1ccc(NC(=S)NC(=O)c2ccc(-c3ccccc3)cc2)cc1	·	·	0%	·	8.9µM*
O=C1CC2(CCCC2)CC(=O)N1CCNCC1COc2ccccc2O1 (configuration not stated)	·	·	6%	·	28µM*
CCCOc1ccc(C(C)=O)cc1CSc1nc(O)cc(=O)[nH]1	-24	0	16%[38.3 µM]	-26%	?
NC(=O)c1c(NC(=O)CCCC(=O)O)sc2c1CCCCCC2	34	·	-12%	28µM*	6%
Cc1ccc(Cn2nnc3c(=O)n(CC(=O)NCc4ccco4)cnc32)cc1	-12	11	-2%	?	-2%
COC(=O)N1CCC[C@@]2(CCN(C(=O)Nc3ccc(OC)cc3)C2)C1	·	·	4%	-5%	4%
COc1ccc(C(=O)NC(=O)Nc2cc(C)ccn2)cc1	?	-2	·	·	13µM*
c1ccc(Sc2cnc3ccccc3n2)cc1	-13	?	13µM*	?	-11%
C=CCNC(=O)c1ccccc1NC(=O)c1cccc2ccccc12	?	-1	27%[38.3 µM]	-19%	?
CCOC(=O)N1CCN(c2ncnc3c2oc2nc(C(C)C)c4c(c23)CCC4)CC1	12	3	0%[38.3 µM]	?	1µM*
CCOC(=O)c1c(NC(=O)CSc2ncnc3ccccc23)sc(C)c1C	19	·	6%	-15%	14µM*
CC(C)(C)[C@]1(O)CCN2CC3c4ccccc4CCc4cccc(c43)[C@@H]2C1 (some centres not stated)	·	·	22%	-9%	-16%
C[C@@]12CCC3c4ccc(OC5C=CC(c6ccccc6)OC5CO)cc4CCC3C1CCC2=O (some centres not stated)	·	·	·	·	2%[13.5 µM]
CCCCNc1nc(C)nc2c1nc(-c1ccccc1)n2CC1CCN(C)CC1	·	·	-7%	?	?
N#Cc1c(-c2ccccc2)nc(SCc2nc(N)nc(N3CCCCC3)n2)[nH]c1=O	-4	-15	4.5µM*	?	-5%
N#Cc1cccc(-c2nc3cnc(Oc4cccc(Cl)c4)nc3n(C3CC3)c2=O)c1	·	·	3%	·	25µM*
NCCC(=O)N[C@@H](Cc1cnc[nH]1)C(=O)O	·	-5	6%	-10%	0%
COC(=O)CSc1nnc(C)n1-c1cccc(OC)c1	-96*	0	-11%[38.3 µM]	-19%	7%
Cc1ccc(Nc2nc(CSc3nnc(-c4ccccc4C)n3C)cs2)cc1	-107*	0	·	·	?
CCCN1C(=O)/C(=C/c2ccc(C)o2)SC1=Nc1ccc(OCC)cc1	?	2	7%[38.3 µM]	-11%	7.9µM*
COc1cccc(S(=O)(=O)Nc2ccc(C(=O)N3CCCCCC3)cc2)c1	·	·	·	·	22µM*
CCN=C1S/C(=C\c2cn(C(C)=O)nc2-c2ccccc2)C(=O)N1CC	-2	17	22%	?	?
CC1CCCC(C)N1/N=C/c1cc(Br)c(O)c(Br)c1 (configuration not stated)	9	·	5%	-13%	?
Cc1nc(NC2CCCCC2)c2nc(-c3ccccc3)n(CCN3CCCC3)c2n1	·	·	2%	?	?
CCCCC/C=C\C/C=C\C/C=C\CCCCCCC(=O)NCCc1ccc(O)c(O)c1	·	·	13%	0%	-7%
Cc1cccc(CN2C(=O)CCSc3ccc(Cl)cc32)c1	31	4	11%[38.3 µM]	-10%	14µM*
CC1=NN2C(=N)/C(=C\c3ccc(SCc4ccccc4)o3)C(=O)N=C2S1	21	6	38%[38.3 µM]	-22%	-16%
Cc1ccccc1NC(=O)Cn1nnc2ccccc21	·	·	1%	·	0%
CCOc1ccc(NC(=O)Cn2c(=O)n(CCC(=O)NCCc3ccccc3)c(=O)c3ccccc32)cc1	·	0	·	·	·
